From PubChem BioAssay (Tox21)
Records with an inconclusive call do not appear. Activity calls are given as the source filed them. Unless noted, calls come from the whole dose curve; as a rule, active = well fitted curve in the direction sought with a large enough effect in the repeat runs; inconclusive = weak or mixed curves; inactive = no such curve, though single readings can be large; an effect the other way counts as inactive or inconclusive.

Assays:
[1] = target: Estrogen receptor beta (Homo sapiens) (UniProt Q92731); assay: qHTS assay to identify small molecule agonists of the estrogen receptor beta (ER-beta) signaling pathway (AID 1259377; active = well fitted activation curve with a large enough effect in the signal ratio in the repeat runs, not every such curve was filed as active; the % refers to the signal ratio)
How it was run: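 HEK293T ER-beta-UAS-bla; 2% charcoal-stripped FBS; cells pre-incubated 6 hr, compound 16 hr, 37C/5% CO2; LiveBLAzer B/G FRET substrate 2 h RT; fluorescence intensity read.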

[2] = target: Estrogen receptor beta (Homo sapiens) (UniProt Q92731); assay: qHTS assay to identify small molecule antagonists of the estrogen receptor beta (ER-beta) signaling pathway (AID 1259378; active = well fitted inhibition curve with a large enough effect in the signal ratio in the repeat runs, not every such curve was filed as active; the % refers to the signal ratio)
How it was run: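 ER-beta-UAS-bla HEK293T (GripTite) cells in 2% charcoal-stripped FBS medium were preincubated 6 hr at 37C, dosed with compound, then stimulated with 1 nM E2 (final) for 16 hr; beta-lactamase reporter read by B/G FRET fluorescence after 2 hr substrate loading.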

[3] = qHTS assay to identify small molecule agonists of the androgen receptor (AR) signaling pathway in the presence of an antagonist - cell viability counter screen (AID 1259379);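 note: MDA-kb2 human breast cancer cells carrying an MMTV luciferase reporter; series mostly up to about 92 µM; nearly all actives have a fitted effect of over 25% in size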
How it was run: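 MDA-kb2 cells (MMTV-luciferase, AR/GR), 3,000/well, 5 h attachment, then 3.0 µM nilutamide (final) and compounds at 15 concentrations. Viability by CellTiter-Fluor fluorescence after 16 h at 37 °C, 0% CO2, in the reporter wells.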

[4] = qHTS assay to identify small molecule antagonists of the estrogen receptor beta (ER-beta) signaling pathway - cell viability counter screen (AID 1259382); note: series mostly up to about 92 µM; nearly all actives have a fitted effect of over 55% in size
How it was run: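 ER-beta-UAS-bla HEK293T cells in 2% charcoal-stripped FBS medium, treated with compound plus 1 nM 17-beta-estradiol for 16 h at 37C. Viability read by CellTiter-Glo luminescence after 30 min at room temperature in the same wells.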

[5] = target: Estrogen receptor (Homo sapiens) (UniProt P03372); assay: qHTS assay to identify small molecule agonists of the estrogen receptor alpha (ER-alpha) signaling pathway in the presence of an antagonist (AID 1259383; calls by dose curve; note: top concentration of the series differs between compounds; nearly all actives have a fitted effect of over 15% in size)
How it was run: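 VM7Luc4E2 cells express endogenous full-length ER-alpha with an ERE-luciferase reporter and were hormone-deprived for 5 days. Compounds at 15 concentrations were added with 10.0nM ICI-182,780 for 22hr at 37C. Luminescence was read with ONE-Glo.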

[6] = qHTS assay to identify small molecule agonists or antagonists of the thyroid stimulating hormone receptor (TSHR) signaling pathway - wild type cell line counter screen (AID 1259384; calls by dose curve)
How it was run: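 Wild-type HEK293 cells were plated 18 h at 37 C/5% CO2, pin-dosed with compound plus Ro20-1724 medium, held 30 min at room temperature, then given cAMP-d2 and anti-cAMP-cryptate; fluorescence was read after 1 h. Fifteen concentrations, triplicate.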

[7] = target: Thyrotropin receptor (Homo sapiens) (UniProt P16473); assay: qHTS assay to identify small molecule antagonists of the thyroid stimulating hormone receptor (TSHR) signaling pathway (AID 1259385; calls by dose curve; note: nearly all actives have a fitted effect of over 20% in size)
How it was run: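 TSHR-HEK293 cells were plated and held 18 h at 37C/5% CO2, then given compound plus Ro20-1724 and stimulated with TSH at 1.5 ng/mL final. After 30 min at room temperature, cAMP was detected with cAMP-d2/anti-cAMP-cryptate (1 h) by fluorescence.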

[8] = qHTS assay to identify small molecule agonists of the estrogen receptor alpha (ER-alpha) signaling pathway in the presence of an antagonist - cell viability counter screen (AID 1259386);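 note: series mostly up to about 92 µM; cells exposed to compounds for 22 h at 37 °C before the viability read; nearly all actives have a fitted effect of over 30% in size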
How it was run: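 Cell viability in VM7Luc4E2 cells (endogenous full-length ER-alpha) measured by CellTiter-Fluor fluorescence in the same wells as the luciferase screen. Cells pre-cultured 5 days in charcoal-stripped serum, then treated 22 h with compounds at 15 concentrations plus 10.0nM ICI-182,780.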

[9] = qHTS assay to identify small molecule agonists of the estrogen receptor beta (ER-beta) signaling pathway - cell viability counter screen (AID 1259380); note: nearly all actives have a fitted effect of over 30% in size; note: potency is the fitted concentration of half-maximal effect
How it was run: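 ER-beta-UAS-bla HEK293T cells in medium with 2% charcoal-stripped FBS, pre-incubated 6 hr, then treated 16 hr at 37C. Cytotoxicity read in the same wells by CellTiter-Glo luminescence after 30 min at room temperature.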

[10] = target: Androgen receptor (Homo sapiens) (UniProt P10275); assay: qHTS assay to identify small molecule agonists of the androgen receptor (AR) signaling pathway in the presence of an antagonist (AID 1259381; calls by dose curve; note: nearly all actives have a fitted effect of over 15% in size)
How it was run: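 MDA-kb2 cells carrying MMTV-luciferase (AR/GR responsive), 3,000 cells/well, co-treated with 3.0 uM nilutamide final. Compounds at 15 concentrations, 16 hr at 37C without CO2. Luciferase luminescence read after 30 min with ONE-Glo.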
% is set by controls: 0 for no effect and ±100 for the full control effect.

Chain of Androgen receptor (Homo sapiens) (P10275 whole entry, looked up): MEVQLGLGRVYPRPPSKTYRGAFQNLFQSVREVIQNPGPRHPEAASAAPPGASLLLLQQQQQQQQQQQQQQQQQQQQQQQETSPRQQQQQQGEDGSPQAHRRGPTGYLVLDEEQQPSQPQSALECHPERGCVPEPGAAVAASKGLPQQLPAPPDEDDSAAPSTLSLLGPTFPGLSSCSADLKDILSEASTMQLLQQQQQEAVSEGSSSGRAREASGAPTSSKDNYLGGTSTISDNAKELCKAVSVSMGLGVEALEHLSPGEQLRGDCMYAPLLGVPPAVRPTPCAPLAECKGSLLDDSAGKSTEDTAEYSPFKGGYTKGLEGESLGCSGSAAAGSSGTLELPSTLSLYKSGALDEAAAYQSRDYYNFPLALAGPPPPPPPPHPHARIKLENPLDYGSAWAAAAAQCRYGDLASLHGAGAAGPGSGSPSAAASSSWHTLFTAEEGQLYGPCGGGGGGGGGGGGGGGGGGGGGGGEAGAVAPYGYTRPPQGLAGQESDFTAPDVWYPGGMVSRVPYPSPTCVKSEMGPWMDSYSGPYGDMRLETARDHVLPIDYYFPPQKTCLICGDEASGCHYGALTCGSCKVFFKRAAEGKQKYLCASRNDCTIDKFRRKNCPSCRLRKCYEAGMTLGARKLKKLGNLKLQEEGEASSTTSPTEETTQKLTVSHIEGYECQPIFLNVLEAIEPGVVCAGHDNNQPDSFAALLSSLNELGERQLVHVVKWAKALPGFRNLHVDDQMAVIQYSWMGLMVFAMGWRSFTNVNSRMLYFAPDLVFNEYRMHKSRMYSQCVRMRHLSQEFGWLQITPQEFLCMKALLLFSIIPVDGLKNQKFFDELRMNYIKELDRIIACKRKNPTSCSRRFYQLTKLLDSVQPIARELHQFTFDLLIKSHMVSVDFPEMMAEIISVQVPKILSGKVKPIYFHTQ
Chain of Thyrotropin receptor (Homo sapiens) (P16473 whole entry, looked up): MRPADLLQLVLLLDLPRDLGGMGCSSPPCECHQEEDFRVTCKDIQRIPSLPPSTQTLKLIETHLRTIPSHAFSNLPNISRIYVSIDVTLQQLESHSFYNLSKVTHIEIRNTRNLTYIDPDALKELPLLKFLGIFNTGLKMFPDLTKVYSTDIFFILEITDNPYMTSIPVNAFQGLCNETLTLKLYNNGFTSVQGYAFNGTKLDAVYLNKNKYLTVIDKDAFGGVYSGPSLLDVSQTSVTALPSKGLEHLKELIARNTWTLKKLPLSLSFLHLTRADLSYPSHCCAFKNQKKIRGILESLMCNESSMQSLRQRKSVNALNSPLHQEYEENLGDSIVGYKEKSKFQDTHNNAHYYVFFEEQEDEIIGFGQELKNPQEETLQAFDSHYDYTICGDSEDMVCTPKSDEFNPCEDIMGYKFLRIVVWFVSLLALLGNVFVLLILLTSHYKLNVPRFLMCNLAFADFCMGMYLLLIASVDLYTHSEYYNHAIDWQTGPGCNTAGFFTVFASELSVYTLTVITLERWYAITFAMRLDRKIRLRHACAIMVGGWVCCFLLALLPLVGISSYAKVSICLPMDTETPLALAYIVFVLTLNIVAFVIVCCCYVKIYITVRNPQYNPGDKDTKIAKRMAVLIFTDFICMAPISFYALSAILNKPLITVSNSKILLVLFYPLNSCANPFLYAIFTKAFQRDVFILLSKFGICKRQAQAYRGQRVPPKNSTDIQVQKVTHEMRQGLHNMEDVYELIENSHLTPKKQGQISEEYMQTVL
Chain of Estrogen receptor beta (Homo sapiens) (Q92731 whole entry, looked up): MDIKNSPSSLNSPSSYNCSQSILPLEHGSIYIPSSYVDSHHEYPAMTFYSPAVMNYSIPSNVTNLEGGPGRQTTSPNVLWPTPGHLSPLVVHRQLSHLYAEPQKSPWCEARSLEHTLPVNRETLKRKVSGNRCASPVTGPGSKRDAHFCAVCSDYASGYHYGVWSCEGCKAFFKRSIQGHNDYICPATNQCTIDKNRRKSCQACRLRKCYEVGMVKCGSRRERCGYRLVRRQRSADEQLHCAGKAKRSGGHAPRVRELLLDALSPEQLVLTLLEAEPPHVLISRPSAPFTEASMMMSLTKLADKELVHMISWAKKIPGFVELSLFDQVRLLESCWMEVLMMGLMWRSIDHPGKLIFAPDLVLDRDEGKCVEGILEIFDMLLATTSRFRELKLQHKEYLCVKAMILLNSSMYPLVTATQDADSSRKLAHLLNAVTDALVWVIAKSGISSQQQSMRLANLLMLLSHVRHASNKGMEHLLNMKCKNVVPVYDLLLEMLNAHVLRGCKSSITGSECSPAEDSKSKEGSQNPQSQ
Chain of Estrogen receptor (Homo sapiens) (P03372 whole entry, looked up): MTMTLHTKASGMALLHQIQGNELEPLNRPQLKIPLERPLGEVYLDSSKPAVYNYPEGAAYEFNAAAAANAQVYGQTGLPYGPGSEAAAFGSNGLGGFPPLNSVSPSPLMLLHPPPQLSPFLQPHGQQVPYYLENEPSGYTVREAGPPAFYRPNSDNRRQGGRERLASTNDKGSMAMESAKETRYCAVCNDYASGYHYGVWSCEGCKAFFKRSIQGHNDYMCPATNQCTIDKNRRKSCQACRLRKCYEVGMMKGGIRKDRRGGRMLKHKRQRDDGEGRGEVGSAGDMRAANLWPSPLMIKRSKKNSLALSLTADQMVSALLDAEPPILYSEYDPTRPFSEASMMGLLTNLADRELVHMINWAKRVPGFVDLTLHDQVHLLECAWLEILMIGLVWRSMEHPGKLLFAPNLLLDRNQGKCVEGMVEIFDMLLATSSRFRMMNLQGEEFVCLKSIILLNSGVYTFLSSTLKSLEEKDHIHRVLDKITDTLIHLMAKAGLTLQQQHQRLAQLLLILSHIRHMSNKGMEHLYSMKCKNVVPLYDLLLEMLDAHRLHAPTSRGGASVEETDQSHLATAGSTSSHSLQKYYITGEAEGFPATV

CC(C)(C)c1ccc(CCC=O)cc1
inactive: Potency [1] | Potency [2] | Potency [3] | Potency [4] | Potency [5] | outcome [6] | Potency [7] | Potency [8]

C=CC(C)(O)CC/C=C(/C)CCC=C(C)C (stereo unspecified)
inactive: Potency [1] | Potency [2] | Potency [3] | Potency [9] | Potency [4] | Potency [8]

O=C(Cl)c1cc(Cl)cc(Cl)c1
inactive: Potency [1] | Potency [2] | Potency [3] | Potency [9] | Potency [5] | outcome [6] | Potency [8]

Cc1ccc(Cl)c(OCC(O)CNC(C)(C)C)c1 (stereo unspecified)
inactive: Potency [1] | Potency [2] | Potency [3] | Potency [5] | Potency [8]

NC(=O)c1cc[n+](CC2=C(C(=O)[O-])N3C(=O)[C@@H](NC(=O)Cc4cccs4)[C@H]3SC2)cc1
inactive: Potency [1] | Potency [2] | Potency [9] | Potency [4] | outcome [6] | Potency [7] | Potency [8]

O=C(O)c1ccc2c(c1)nc(C(=O)NC1CCN(C3CC3)CC1)n2Cc1cc(-c2ccc(Cl)s2)on1
inactive: activation [1] -4.72% [at 19 µM] | activity, negative = inhibition [2] 18.6% [at 19 µM] | activity change, negative = cytotoxicity [3] 2.61% [at 19 µM] | activity change, negative = cytotoxicity [4] -12.8% [at 19 µM] | activation [5] 1.43% [at 19 µM] | cAMP activity change [6] 1.96% [at 18.9 µM] | activity change, negative = inhibition [7] 2.44% [at 19 µM] | activity change, negative = cytotoxicity [8] 7.53% [at 19 µM]

CC(C)=CCC/C(C)=C/C=N/O
inactive: Potency [1] | Potency [2] | Potency [3] | Potency [9] | Potency [5] | outcome [6] | Potency [7] | Potency [8]

CCOCCn1c(N2CCCN(C)CC2)nc2ccccc21
inactive: Potency [1] | Potency [2] | Potency [9] | Potency [10] | Potency [4] | Potency [8]

CCCC1CCOC(C)S1 (stereo unspecified)
inactive: Potency [1] | Potency [2] | Potency [9] | Potency [10] | Potency [4] | outcome [6] | Potency [7] | Potency [8]

Sc1nc(S)nc(S)n1
inactive: Potency [1] | Potency [2] | Potency [3] | Potency [9] | outcome [6] | Potency [7] | Potency [8]

Cc1c(Cl)cccc1[N+](=O)[O-]
inactive: Potency [1] | Potency [2] | Potency [3] | Potency [9] | Potency [4] | Potency [8]

CC(C)CCCCCCCOC(=O)c1ccc(C(=O)OCCCCCCCC(C)C)c(C(=O)OCCCCCCCC(C)C)c1
inactive: Potency [1] | Potency [2] | Potency [3] | Potency [9] | outcome [6] | Potency [7] | Potency [8]

CC(=O)Nc1ccccc1O
inactive: Potency [1] | Potency [2] | Potency [3] | Potency [9] | Potency [4] | outcome [6] | Potency [7] | Potency [8]

CCCCOc1ccc(N)cc1
inactive: Potency [1] | Potency [2] | Potency [3] | Potency [9] | Potency [4] | outcome [6] | Potency [7] | Potency [8]

CC(=O)Nc1cccc(N)c1
inactive: Potency [1] | Potency [2] | Potency [3] | Potency [9] | Potency [5] | outcome [6] | Potency [8]

Cc1cccc(C)c1NC(=O)CN1CCCC1
inactive: Potency [1] | Potency [2] | Potency [9] | Potency [4] | outcome [6] | Potency [7] | Potency [8]

C=C[Si](OCC)(OCC)OCC
inactive: Potency [1] | Potency [2] | Potency [3] | Potency [9] | Potency [4] | outcome [6] | Potency [7] | Potency [8]

C[C@H](CN1CCCC1)C(=O)c1ccc(C(F)(F)F)cc1
inactive: Potency [1] | Potency [2] | Potency [3] | Potency [4] | outcome [6] | Potency [8]

CCC(C)C1N=C(C)C(C)S1 (stereo unspecified)
inactive: Potency [1] | Potency [2] | Potency [9] | Potency [4] | outcome [6] | Potency [7] | Potency [8]

CC(=O)CC/C=C(\C)CC/C=C(\C)CC/C=C(\C)CCC=C(C)C
inactive: Potency [1] | Potency [2] | Potency [3] | Potency [9] | Potency [4] | Potency [8]

CO[C@@H]1[C@@H](O[C@@H]2O[C@H](C)[C@@H](O[C@H]3C[C@@](C)(O)[C@@H](O)[C@H](C)O3)[C@H](N(C)C)[C@H]2O)[C@@H](CC=O)C[C@@H](C)[C@@H](O[C@@H]2CC[C@H](N(C)C)[C@@H](C)O2)/C=C/C=C/C[C@@H](C)OC(=O)C[C@H]1OC(C)=O
inactive: Potency [1] | Potency [2] | Potency [3] | Potency [4] | Potency [5] | Potency [8]

CCCCCCCCCCCC(=O)OCC
inactive: Potency [1] | Potency [2] | Potency [9] | Potency [4] | Potency [5] | outcome [6] | Potency [7] | Potency [8]

CCCCOC(=O)C(C)Oc1ccc(Oc2ccc(C(F)(F)F)cn2)cc1 (stereo unspecified)
inactive: Potency [1] | Potency [2] | Potency [9] | Potency [4] | Potency [5] | outcome [6] | Potency [7] | Potency [8]

CC(C)(O)C(=O)O
inactive: Potency [1] | Potency [2] | Potency [3] | Potency [9] | Potency [4] | Potency [8]

C/C=C1\[C@H]2C=C(C)C[C@]1(N)c1ccc(=O)[nH]c1C2
inactive: Potency [1] | Potency [2] | Potency [3] | Potency [9] | outcome [6] | Potency [7] | Potency [8]

CCCCCCOC(=O)c1ccccc1
inactive: Potency [1] | Potency [2] | Potency [3] | Potency [5] | outcome [6] | Potency [7] | Potency [8]
active: Potency [9] 27.3 µM

CCCOC(C)=O
inactive: Potency [1] | Potency [2] | Potency [9] | Potency [10] | Potency [4] | Potency [5] | outcome [6] | Potency [7] | Potency [8]

CCCCCCCCC(=O)OCC(C)OC(=O)CCCCCCCC (stereo unspecified)
inactive: Potency [1] | Potency [2] | Potency [3] | Potency [9] | Potency [4] | outcome [6] | Potency [7] | Potency [8]

c1ccc(CN(Cc2ccccc2)Cc2ccccc2)cc1
inactive: Potency [1] | Potency [3] | Potency [4] | outcome [6] | Potency [8]

CC(C)=CCC[C@H](C)CCO
inactive: Potency [1] | Potency [2] | Potency [9] | outcome [6] | Potency [7] | Potency [8]
